Results on six compounds are retold here after PubChem BioAssay (EPA / NIEHS).

The source made the active and inactive calls. The calls were made as follows: active = hit-call score of the fitted dose curve at least 0.9, where 1 is the maximum; inactive = score below 0.9.

Assay [1] can be described thus: APR_HepG2_CellCycleArrest_24hr: Apredica 24-hour HepG2 Assay for Cell Cycle Arrest (AID 2282905).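 Also: cell cycle arrest scored as ratio of 2N to 4N nuclear DNA content.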 To be noted: imaging, actives raise or lower the signal. The method, boiled down:
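Readout: Hoechst 33342 nuclear DNA content by high-content fluorescent imaging, six images/well, 20x. Human HepG2 liver cells, 24 hr compound exposure, 0.39–200 uM, final DMSO 0.5% v/v. Gain or loss fitted relative to DMSO baseline.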

Assay [2] can be described thus: APR_HepG2_NuclearSize_24hr: Apredica 24-hour HepG2 Assay for Nuclear Size (AID 2282907). The note with it: high-content imaging, actives raise or lower the signal. Put shortly: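 Read-out: nuclear diameter from Hoechst 33342 (2 ug/mL) imaging of fixed HepG2 cells, 20x, six fields/well. Compounds ran at 0.39–200 uM for 24 hr, 0.5% DMSO final. Gain or loss was fitted bidirectionally relative to the DMSO baseline.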

Assay [3] can be described thus: APR_HepG2_CellLoss_24hr: Apredica 24-hour HepG2 Assay for Cell Loss (AID 2282908).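 As to AC50: fit in both directions so a hit may be cell loss or gain.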 To be noted: high-content imaging. The method, boiled down: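 Read-out: Hoechst 33342-stained nuclei counted by automated fluorescence imaging after formaldehyde fixation and Triton permeabilization. Ten concentrations, 0.39 to 200 uM, duplicate wells, 0.5% DMSO final. Gain or loss of signal fitted relative to DMSO baseline.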

Assay [4] is described as follows: APR_HepG2_MicrotubuleCSK_24hr: Apredica 24-hour HepG2 Assay for Microtubule CSK Stabilty (AID 2282909). The note with it: HepG2 microtubule cytoskeleton imaging, actives raise or lower the signal. The method, boiled down: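 Read-out: alpha-tubulin immunofluorescence intensity by automated high-content imaging of fixed HepG2 cells after 24 h compound treatment. Ten concentrations, 0.39 to 200 uM, in duplicate; DMSO 0.5% v/v. Taxol positive control; DMSO-normalized bidirectional curve fitting.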

The nature of assay [5]: APR_HepG2_MitoticArrest_24hr: Apredica 24-hour HepG2 Assay for Mitotic Arrest (AID 2282910). The note with it: high-content imaging, actives raise or lower the signal. Put shortly:
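HepG2, 24 hr dosing, 0.39–200 uM, 0.5% DMSO final. Formaldehyde-fixed, Triton-permeabilised, anti-phospho-histone H3 plus Hoechst. ArrayScan imaging at 20x; bidirectional fit vs DMSO baseline.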

A short description of assay [6]: APR_HepG2_MitoMembPot_24hr: Apredica 24-hour HepG2 Assay for Mitochondrial Membrane Potential (AID 2282911). To be noted: imaging, actives raise or lower the signal. Put shortly: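 Mitochondrial dye uptake (MitoTracker Red CMXRos, 250 nM, 30 min pre-fixation) in HepG2 after 24 hr compound exposure, 0.39–200 uM; ArrayScan images at 20x, activity fitted in both directions relative to DMSO.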

Assay [7] in a line: APR_HepG2_MitoMass_24hr: Apredica 24-hour HepG2 Assay for Mitochondrial Mass (AID 2282912). The note with it: high-content imaging, actives raise or lower the signal. The method, boiled down: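 HepG2, 24 hr dosing, 10 concentrations 0.39–200 uM in duplicate, DMSO 0.5% final. MitoTracker Red CMXRos 250 nM, 30 min pre-fix; 3.7% formaldehyde fix. Imaging-based fluorescence intensity; gain/loss fit vs DMSO baseline.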

Assay [8] in a line: APR_HepG2_p53Act_24hr: Apredica 24-hour HepG2 Assay for p53 Activation (AID 2282913).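 Also: p53 protein immunofluorescence averaged per cell in HepG2 with Hoechst nuclei.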 The note with it: high-content imaging, actives raise or lower the signal. Put shortly:
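Following 24 hr dosing of HepG2 at 0.39–200 uM, the cells undergo formaldehyde fixation, Triton permeabilization and multiplexed antibody labeling that includes p53 (Cy5). Signal from the imaging is referenced to DMSO solvent controls.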

Assay [9] can be described thus: APR_HepG2_CellCycleArrest_72hr: Apredica 72-hour HepG2 Assay for Cell Cycle Arrest (AID 2282914). To be noted: high-content imaging, actives raise or lower the signal. Put shortly: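 Using multiplexed high-content imaging, HepG2 nuclei stained with Hoechst 33342 (2 ug/mL) were analysed for DNA content after fixation and permeabilization. Treatment lasted 72 hr across 0.39–200 uM in duplicate with final DMSO 0.5% v/v; DMSO served as negative control.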

A short description of assay [10]: APR_HepG2_CellLoss_72hr: Apredica 72-hour HepG2 Assay for Cell Loss (AID 2282915). To be noted: high-content imaging. The method, boiled down: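 HepG2 cells exposed 72 h to compound at 0.39–200 uM (10 concentrations, duplicate) in 0.5% DMSO. Fixed with 3.7% formaldehyde and Hoechst 33342-stained. Imaged at 20x; nuclear count gives cell number, fitted bidirectionally versus DMSO.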

Assay [11] can be described thus: APR_HepG2_P-H2AX_72hr: Apredica 72-hour HepG2 Assay for H2AX Phosphorylation (AID 2282916).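 Also: phospho-histone H2A.x immunostain intensity per cell marking DNA damage.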 The note with it: imaging, actives raise or lower the signal. The method, boiled down:
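Readout: phospho-H2A.x immunofluorescence (FITC secondary) plus Hoechst nuclear stain, high-content imaging at 20x, six fields/well. HepG2, 72 hr compound exposure, 0.39–200 uM, final DMSO 0.5% v/v. Gain or loss fitted relative to DMSO baseline.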

A short description of assay [12]: APR_HepG2_MitoticArrest_72hr: Apredica 72-hour HepG2 Assay for Mitotic Arrest (AID 2282918). To be noted: high-content imaging, actives raise or lower the signal. The method, boiled down:
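Using high-content imaging of fixed HepG2 cells, phospho-histone H3 signal was measured following a 72 hr incubation with ten-point compound dilutions up to 200 uM. DMSO served as the negative control and baseline for bidirectional curve fitting.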

Assay [13] in a line: APR_HepG2_MicrotubuleCSK_72hr: Apredica 72-hour HepG2 Assay for Microtubule CSK Stabilty (AID 2282919). To be noted: HepG2 microtubule cytoskeleton, high-content imaging, actives raise or lower the signal. Put shortly: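 HepG2, 72 hr cmpd exposure, 0.39–200 uM (10 pts, duplicate), 0.5% DMSO. 3.7% formaldehyde fix, 0.5% Triton perm, anti-alpha-tubulin/Cy5 plus Hoechst. HCS fluorescence intensity; bidirectional fit vs DMSO baseline; taxol as positive control.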

The nature of assay [14]: APR_HepG2_P-H2AX_24hr: Apredica 24-hour HepG2 Assay for H2AX Phosphorylation (AID 2282920). To be noted: high-content imaging, actives raise or lower the signal. Put shortly: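 Human HepG2 liver cells, treated 24 hr with test chemicals (0.39–200 uM, final DMSO 0.5% v/v), are fixed and co-stained for phospho-H2A.x and c-Jun with Hoechst. Imaged intensity is fitted in both directions against DMSO controls.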

The nature of assay [15]: APR_HepG2_StressKinase_72hr: Apredica 72-hour HepG2 Assay for Stress Kinase (AID 2282921). To be noted: HepG2 stress kinase (phospho-c-Jun) imaging, actives raise or lower the signal. The method, boiled down: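 Phospho-c-Jun immunofluorescence measured by high-content imaging at 20x, six fields per well; bidirectional curve fitting against DMSO as baseline. Dosing: 0.39–200 uM, 72 h, 0.5% DMSO final.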

Assay [16] in a line: APR_HepG2_StressKinase_24hr: Apredica 24-hour HepG2 Assay for Stress Kinase (AID 2282922). To be noted: HepG2 stress kinase (phospho-c-Jun) imaging, actives raise or lower the signal. The method, boiled down:
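Read-out: phospho-c-Jun immunofluorescence (Cy3 secondary) quantified by high-content imaging at 20x, nuclei defined by Hoechst 33342. Human HepG2 liver cells dosed 24 hr, 0.39–200 uM, DMSO 0.5% v/v; gain or loss of signal fitted relative to DMSO.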

Assay [17] in a line: APR_HepG2_p53Act_72hr: Apredica 72-hour HepG2 Assay for p53 Activation (AID 2282923).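 Also: average cellular p53 protein immunofluorescence intensity in HepG2 cells.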 To be noted: high-content imaging, actives raise or lower the signal. Put shortly:
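Readout: p53 immunofluorescence quantified by automated high-content imaging at 20x, six fields per well, nuclei located via Hoechst. Dosing ran 72 hr over ten concentrations from 0.39 to 200 uM; bidirectional curve fitting against DMSO baseline.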

Assay [18] can be described thus: APR_HepG2_MitoMass_72hr: Apredica 72-hour HepG2 Assay for Mitochondrial Mass (AID 2282924).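 Also: MitoTracker Red CMXRos stain intensity per cell imaged as mitochondrial mass.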 To be noted: high-content imaging, actives raise or lower the signal. Put shortly: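 Read-out: MitoTracker Red fluorescence intensity from automated imaging (20x, six fields per well) in human HepG2 liver cells. Dosing ran 72 hr, 0.39–200 uM, 0.5% DMSO; bidirectional curve fitting versus DMSO baseline.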

Assay [19] is described as follows: APR_HepG2_NuclearSize_72hr: Apredica 72-hour HepG2 Assay for Nuclear Size (AID 2282925). To be noted: high-content imaging, actives raise or lower the signal. Put shortly:
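Read-out: nuclear diameter from Hoechst 33342 images (ArrayScan, 20x, six fields/well), via cell-cycle image analysis. HepG2 were dosed 0.39–200 uM for 72 hr in 0.5% DMSO. Bidirectional fit relative to DMSO.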

A short description of assay [20]: APR_HepG2_MitoMembPot_72hr: Apredica 72-hour HepG2 Assay for Mitochondrial Membrane Potential (AID 2282917). The note with it: imaging, actives raise or lower the signal. Put shortly:
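HepG2 cells dosed 72 hr with compound at 0.39–200 uM in duplicate, 0.5% v/v DMSO final. Mitochondria stained with 250 nM MitoTracker Red CMXRos for 30 min before formaldehyde fixation, imaged by high-content fluorescence; bidirectional fit versus DMSO.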

Consider `O=c1ccc2ccccc2o1`, for which the compound was called inactive in assay [1], in assay [2], in [3], in assay [4], in assay [5] and in assay [6]. For the same compound, the outcome in [7], in assay [8], in assay [9], in assay [10], in assay [11] and in assay [12] was inactive. Besides, the compound was called inactive in assay [13], in assay [14], in [15], in assay [16], in assay [17] and in [18]. In addition, the compound was classed as inactive in assay [19].
As for `OC12N=C(c3ccccc3)SC1Cc1cc(Cl)ccc12` (configuration not stated), the call in assay [1], in [2], in [3], in assay [4], in assay [5] and in [6] was inactive. The compound was called inactive in assay [7], in assay [8], in assay [9], in [13], in [14] and in assay [15]. The call in [16], in assay [17], in assay [18] and in assay [19] was inactive. Moreover, the AC50 is 67.5 µM (active) in [10], 52.1 µM (active) in assay [11], 0.548 µM (active) in [20] and 46.8 µM (active) in assay [12].
`CC1=CC(=O)/C(=C(/C)O)C(=O)O1`: the compound was classed as inactive in assay [1], in assay [2], in [3], in assay [4], in [5] and in [6]. Besides, the outcome in assay [7], in assay [8], in assay [9], in assay [10], in assay [11] and in assay [20] was inactive. In addition, the compound was called inactive in [12], in [13], in assay [14], in [15], in [16] and in assay [17]. In addition, the call in assay [18] and in [19] was inactive.
Regarding `CCCCCCCCOc1ccc(C(=O)c2ccccc2)c(O)c1`, the AC50 is 103 µM (active) in assay [1], 164 µM (active) in [9] and 91.6 µM (active) in [10]. The compound was classed as inactive in assay [2], in assay [3], in assay [4], in [5], in assay [6] and in [7]. Besides, the call in assay [8], in [11], in assay [12], in assay [13], in assay [14] and in assay [15] was inactive. Besides, the result in assay [16], in assay [17], in assay [18] and in assay [19] was inactive.
Turning to `Cc1cccc2ccccc12`, the outcome in [1], in assay [2], in assay [3], in assay [4], in assay [5] and in [6] was inactive. The compound was classed as inactive in assay [7], in [8], in assay [9], in assay [10], in assay [11] and in [20]. Further, the outcome in assay [12], in assay [13], in assay [14], in assay [15], in [16] and in assay [17] was inactive. The call in assay [18] and in [19] was inactive.
For the compound `CN1C(=O)N(c2ccccc2Br)Cc2cnc(Nc3ccc4c(c3)OCC(CO)O4)nc21` (configuration not stated), the AC50 in assay [1] is 8.95 µM (active); in [3], 3.7 µM (active); in [5], 2.93 µM (active); in assay [6], 105 µM (active); in assay [8], 4 µM (active); in assay [9] it was 5.09 µM (active). For the same compound, the AC50 was 6.32 µM (active) in assay [10]; 3.96 µM (active) in [11]; 2.57 µM (active) in [12]; 5.05 µM (active) in assay [14]; 4.04 µM (active) in [17]; 19.8 µM (active) in [18]. Besides, the compound was called inactive in [2], in assay [4], in assay [7], in assay [13], in assay [15] and in assay [16]. Moreover, the outcome in assay [19] was inactive.

As usually defined, the AC50 is the concentration giving half of the maximal activity seen.
